Test results published in PubChem BioAssay (NCI).
This is part of a sample that, as a whole, favours compounds with a hit. Of some 79,000 tested, about 15% had one in any assay. Values without a mark were called inactive. Calls of active or inactive are those of the source. Rule as the data show it: active = growth inhibition above about 70%; inactive = the rest.

Legend:
[1] = NCI Yeast Anticancer Drug Screen. Data for the rad50 strain (AID 155);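 also: 0% = growth of vehicle-only cultures of the same strain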; conditions: S. cerevisiae rad50 strain growth inhibition, hits give high values
Summary of the method: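 Genetically altered yeast (DNA repair pathway); compound treatment; growth inhibition vs vehicle ctrl.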

[2] = NCI Yeast Anticancer Drug Screen. Data for the mec2-1 strain (AID 157); conditions: S. cerevisiae mec2-1 strain, hits give high values
Summary of the method: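 Yeast mec2-1 mutant treated with compound. Readout: growth inhibition vs vehicle controls.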

[3] = NCI Yeast Anticancer Drug Screen. Data for the sgs1 mgt1 strain (AID 161);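 also: 0% = growth of cultures given vehicle only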; conditions: S. cerevisiae sgs1 mgt1 strain, hits give high values
Summary of the method: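 Inhibition of yeast growth, normalised to vehicle-treated controls, is reported for a strain bearing genetic alterations in DNA damage repair.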

[4] = NCI Yeast Anticancer Drug Screen. Data for the cln2 rad14 strain (AID 165);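 also: 0% = growth equal to vehicle treated cultures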; conditions: S. cerevisiae cln2 rad14 strain, hits give high values
Summary of the method: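 cln2 rad14 yeast strain; compound exposure; growth inhibition read vs vehicle controls.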

[5] = NCI Yeast Anticancer Drug Screen. Data for the bub3 strain (AID 167); conditions: S. cerevisiae bub3 mutant strain, hits give high values
Summary of the method: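 Yeast carrying a defined mutation is treated with each compound, and growth is compared with that of vehicle-exposed cells to give inhibition.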

[6] = NCI Yeast Anticancer Drug Screen. Data for the mlh1 rad18 strain (AID 175); conditions: S. cerevisiae mlh1 rad18 strain growth inhibition, hits give high values
Summary of the method: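 Yeast w/ defined DNA-repair lesions; compound exposure; growth vs vehicle controls → % inhibition.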

[7] = at 5.0 µM (retest, dose inferred, filed as 0.5)
[8] = at 50.0 µM (retest, dose inferred, filed as 5.0)

Row | SMILES | growth inhibition [1, 7] | growth inhibition [1, 8] | growth inhibition ([1]; at 50.0 µM) | growth inhibition [2, 7] | growth inhibition [2, 8] | growth inhibition ([2]; at 50.0 µM) | growth inhibition [3, 7] | growth inhibition [3, 8] | growth inhibition ([3]; at 50.0 µM) | growth inhibition [4, 7] | growth inhibition [4, 8] | growth inhibition ([4]; at 50.0 µM) | growth inhibition [5, 7] | growth inhibition [5, 8] | growth inhibition ([5]; at 50.0 µM) | growth inhibition [6, 7] | growth inhibition [6, 8] | growth inhibition ([6]; at 50.0 µM)
1 | CCOC(=O)Cc1csc(/N=C\c2c(O)c3ccccc3oc2=O)n1 | 22% | 38% | -4.35% | 16% | 25% | -32.4% | 22% | 37% | -10.9% | 26% | 21% | 18.7% | 20% | 42% | -27.1% | 24% | 45% | 41.4%
2 | CCCc1cc(-c2ccc(O)c(CCC)c2)ccc1O | 92% (active) | 99% (active) | 99.6% (active) | 98% (active) | 99% (active) | 99.7% (active) | 90% (active) | 99% (active) | 99.5% (active) | 96% (active) | 99% (active) | 99.3% (active) | 99% (active) | 100% (active) | 99.7% (active) | 96% (active) | 99% (active) | 99.2% (active)
3 | CN(C)C(=S)/N=c1\sn(C)/c(=N\C(=S)N(C)C)n1C | -30% | -14% | -0.5% | -11% | -11% | -5.9% | 5% | 7% | -5.6% | -27% | -36% | -75.8% | -13% | -17% | 0.6% | -7% | -8% | 19.8%
4 | CC(C)S(=O)(=O)ON1C(=O)c2ccc(N(C)C)cc2C1=O | 14% | 35% | 91.7% (active) | 14% | 33% | 81.8% (active) | 16% | 34% | 61.3% | 24% | 42% | 95.4% (active) | 17% | 48% | 73.4% (active) | 16% | 40% | 97.5% (active)
5 | Cc1ccc(/C=N/NS(=O)(=O)c2ccccc2)c(C)c1 | -27% | 25% | 30.6% | -10% | 1% | 18.9% | 1% | 15% | 15% | -23% | 42% | -25.8% | 3% | 41% | 11.1% | -11% | 46% | 36.9%
6 | COC12C=CC(CC1)c1c2c(O)c2ncccc2c1O (stereo unspecified) | -4% | 67% | 78.6% (active) | -3% | 40% | 34.9% | -5% | 47% | 72.5% (active) | -4% | 23% | 21.9% | 3% | 77% (active) | 90.3% (active) | -6% | 52% | 48.3%
7 | O=C(CNC(=O)OCc1ccccc1)NNc1ccccc1Cl | 95% (active) | 98% (active) | 98.7% (active) | 94% (active) | 99% (active) | 98.5% (active) | 98% (active) | 99% (active) | 97.1% (active) | 97% (active) | 98% (active) | 98.7% (active) | 98% (active) | 96% (active) | 99.2% (active) | 98% (active) | 99% (active) | 99.3% (active)
8 | CCCCCCCCCC(=O)CC(=O)c1c(O)cccc1O | 33% | 83% (active) | 86% (active) | 20% | 92% (active) | 90.3% (active) | 52% | 96% (active) | 90.5% (active) | 22% | 83% (active) | 88.9% (active) | 42% | 94% (active) | 87.3% (active) | 40% | 95% (active) | 86.2% (active)
9 | CCCCCCCCCCCCCCCCCCOC(=O)Nc1ccc(C)c(NC(=O)OCCCCCCCCCCCCCCCCCC)c1 | -11% | -18% | 70.2% (active) | 6% | -1% | 60.9% | -6% | -11% | 59.8% | 0% | -19% | 26.4% | -3% | -3% | 83.6% (active) | -11% | -9% | 79.2% (active)
10 | S=C(NC(=S)Nc1ccccc1)Nc1ccccc1 | 0% | 29% | 93.8% (active) | -5% | 37% | 82.9% (active) | 7% | 69% | 96.3% (active) | -8% | 8% | 91.7% (active) | -1% | 21% | 96.3% (active) | 8% | 55% | 95.3% (active)
11 | CC(=O)Nc1ccc2c(c1)C(S)c1ccccc1-2 (stereo unspecified) | -5% | 32% | 52% | 9% | 27% | 31.7% | 2% | 53% | 46.6% | -70% | 18% | 33.2% | -1% | -60% | 49.4% | -2% | 71% (active) | 37.2%
12 | O=C1C(CN2CCCC2)C(O)=C(c2ccccc2)N1c1ccccc1 (stereo unspecified) | 5% | 4% | 52.2% | 1% | 9% | 14.8% | 1% | 2% | 75.5% (active) | -3% | 1% | 18.6% | -6% | 1% | 30.1% | 0% | 1% | 43.1%
13 | O=C1c2cccc(S(=O)(=O)O)c2C(=O)c2cccc([N+](=O)[O-])c21 | 2% | 30% | 31.1% | 0% | 31% | 23% | 5% | 45% | 16.3% | -1% | 28% | -8.35% | -1% | 25% | 16.6% | 6% | 40% | 69.1%
14 | COC(=O)C1C(O)C(C)C(=O)C(C)/C=C\C=C(C)C(=O)Nc2c(C)c(OC(C)=O)c3c(c2O)C(=O)C(C)=C2OCOC(=C23)C(C)=CC(C)(O)C(O)C(C)C1O (stereo unspecified) | 9% | 52% | 88.1% (active) | -3% | 77% (active) | 88.8% (active) | 0% | 59% | 92.2% (active) | 9% | 75% (active) | 75.6% (active) | -4% | 76% (active) | 87.3% (active) | -19% | 68% | 81% (active)
15 | CCCC/C=C(\CCCNCCCC)[Si](C)(C)C | 52% | 96% (active) | 89.9% (active) | 49% | 99% (active) | 92.8% (active) | 77% (active) | 99% (active) | 93.3% (active) | 53% | 98% (active) | 90.8% (active) | 78% (active) | 99% (active) | 91% (active) | 81% (active) | 98% (active) | 90.7% (active)
16 | CC(C)C1=C(O)C2=C(C(=O)C1=O)C1(C)CCCC(C)(C)C1C(O)C2OC=O (stereo unspecified) | 91% (active) | 95% (active) | 92.2% (active) | 100% (active) | 100% (active) | 93.7% (active) | 99% (active) | 100% (active) | 93.5% (active) | 81% (active) | 99% (active) | 92% (active) | 100% (active) | 100% (active) | 92.5% (active) | 98% (active) | 99% (active) | 87.5% (active)
17 | O=S(=O)(Nc1cccc(C2=NCCN2)c1)c1ccc2c(S(=O)(=O)Nc3cccc(C4=NCCN4)c3)cccc2c1 | -3% | 9% | 82.5% (active) | 6% | 2% | 9.45% | -5% | 2% | 88.3% (active) | -1% | 6% | 13.6% | -7% | -12% | 4.8% | -2% | 3% | 78.2% (active)
